# According to PMC7862700, “An all-to-all approach to the identification of sequence-specific readers for epigenetic DNA modifications on cytosine”:
# Tests used:
# Assay in all cases: DAPPL (digital affinity profiling via proximity ligation, sequencing); 10 mM Tris-HCl pH 7.5, 50 mM NaCl, 1 mM DTT, 4% glycerol, room temperature, 30 min; GST-TFs on glutathione beads, 16-mer random dsDNA library, 0.1% formaldehyde crosslink after washing; high values mean tight binding
# [1] = molecular target: T1, FEV (Homo sapiens, UniProt Q99581 1-238); details: protein: recombinant; tags: N-terminal GST; dsDNA, one strand shown
# T1 sequence: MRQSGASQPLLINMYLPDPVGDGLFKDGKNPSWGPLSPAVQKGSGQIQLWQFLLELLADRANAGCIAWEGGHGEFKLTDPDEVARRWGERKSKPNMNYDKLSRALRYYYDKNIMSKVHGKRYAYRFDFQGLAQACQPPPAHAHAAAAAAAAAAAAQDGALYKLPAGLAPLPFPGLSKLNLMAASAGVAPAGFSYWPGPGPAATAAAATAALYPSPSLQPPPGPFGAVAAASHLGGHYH
# Outline: (§1)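 In yeast, human transcription factors were expressed with a GST fusion, then pulled down on glutathione beads and given DNA barcodes. Pooled with a tag-only sample, they were exposed to 200 nmole of a 16-mer random double-stranded DNA library (Tris/NaCl/DTT/glycerol buffer, room temperature, 30 min), washed, crosslinked with 0.1% formaldehyde, proximity-ligated using BsaI/T4 ligase for 1 h at 37 °C, PCR-amplified and read on an Illumina NextSeq500. Each hexamer's frequency of reads for a factor, divided by the matching frequency for the tag-only sample, gives the binding signal.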
# [2] = molecular target: ETV5 (Homo sapiens, UniProt P41161 1-510); details: protein: recombinant; tags: N-terminal GST; dsDNA, one strand shown
# Sequence of ETV5 (P41161 whole entry): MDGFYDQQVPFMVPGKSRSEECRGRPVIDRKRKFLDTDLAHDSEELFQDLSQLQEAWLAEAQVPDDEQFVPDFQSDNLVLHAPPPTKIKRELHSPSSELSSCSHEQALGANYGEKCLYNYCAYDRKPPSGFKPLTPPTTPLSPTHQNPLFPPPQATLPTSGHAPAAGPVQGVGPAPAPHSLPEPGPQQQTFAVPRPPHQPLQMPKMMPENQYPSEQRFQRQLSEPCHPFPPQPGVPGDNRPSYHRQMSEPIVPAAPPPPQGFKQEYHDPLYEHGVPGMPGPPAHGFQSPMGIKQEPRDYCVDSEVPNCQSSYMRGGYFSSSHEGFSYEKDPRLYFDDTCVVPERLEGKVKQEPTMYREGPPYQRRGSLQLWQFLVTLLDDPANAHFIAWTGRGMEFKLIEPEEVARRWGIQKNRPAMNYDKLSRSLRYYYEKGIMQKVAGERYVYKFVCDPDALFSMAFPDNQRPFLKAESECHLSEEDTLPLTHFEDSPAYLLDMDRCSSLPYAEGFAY
# Outline: as §1
# [3] = molecular target: HSF1 (Homo sapiens, UniProt Q00613 1-529); details: protein: recombinant; tags: N-terminal GST; chain copies: 3; dsDNA, one strand shown
# Sequence of HSF1 (Q00613 whole entry): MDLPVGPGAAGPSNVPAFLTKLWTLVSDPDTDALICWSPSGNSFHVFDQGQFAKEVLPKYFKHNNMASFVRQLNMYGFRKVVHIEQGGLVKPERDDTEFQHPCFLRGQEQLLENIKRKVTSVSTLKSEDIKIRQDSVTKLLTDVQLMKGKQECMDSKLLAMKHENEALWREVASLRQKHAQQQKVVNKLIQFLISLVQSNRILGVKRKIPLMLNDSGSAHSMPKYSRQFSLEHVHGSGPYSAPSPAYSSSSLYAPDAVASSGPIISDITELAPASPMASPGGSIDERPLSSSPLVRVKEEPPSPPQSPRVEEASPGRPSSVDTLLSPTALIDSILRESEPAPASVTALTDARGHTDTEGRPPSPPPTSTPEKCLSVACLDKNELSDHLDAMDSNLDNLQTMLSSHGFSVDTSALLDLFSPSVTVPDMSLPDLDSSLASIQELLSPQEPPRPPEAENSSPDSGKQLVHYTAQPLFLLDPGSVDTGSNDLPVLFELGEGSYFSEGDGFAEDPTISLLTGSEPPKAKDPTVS
# Outline: as §1
# [4] = molecular target: T2, SPIC (Homo sapiens, UniProt Q8N5J4 1-248); details: protein: recombinant; tags: N-terminal GST; dsDNA, one strand shown
# T2 sequence: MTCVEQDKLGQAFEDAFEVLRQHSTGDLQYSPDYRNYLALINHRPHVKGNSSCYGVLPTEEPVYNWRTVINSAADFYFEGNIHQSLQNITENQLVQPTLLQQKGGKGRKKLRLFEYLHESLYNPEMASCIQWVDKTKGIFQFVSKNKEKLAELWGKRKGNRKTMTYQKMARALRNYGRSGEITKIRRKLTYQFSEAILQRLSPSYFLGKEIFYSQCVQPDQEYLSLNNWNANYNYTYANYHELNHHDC
# Outline: as §1
# [5] = molecular target: ELF4 (Homo sapiens, UniProt Q99607 1-663); details: protein: recombinant; tags: N-terminal GST; dsDNA, one strand shown
# Sequence of ELF4 (Q99607 whole entry): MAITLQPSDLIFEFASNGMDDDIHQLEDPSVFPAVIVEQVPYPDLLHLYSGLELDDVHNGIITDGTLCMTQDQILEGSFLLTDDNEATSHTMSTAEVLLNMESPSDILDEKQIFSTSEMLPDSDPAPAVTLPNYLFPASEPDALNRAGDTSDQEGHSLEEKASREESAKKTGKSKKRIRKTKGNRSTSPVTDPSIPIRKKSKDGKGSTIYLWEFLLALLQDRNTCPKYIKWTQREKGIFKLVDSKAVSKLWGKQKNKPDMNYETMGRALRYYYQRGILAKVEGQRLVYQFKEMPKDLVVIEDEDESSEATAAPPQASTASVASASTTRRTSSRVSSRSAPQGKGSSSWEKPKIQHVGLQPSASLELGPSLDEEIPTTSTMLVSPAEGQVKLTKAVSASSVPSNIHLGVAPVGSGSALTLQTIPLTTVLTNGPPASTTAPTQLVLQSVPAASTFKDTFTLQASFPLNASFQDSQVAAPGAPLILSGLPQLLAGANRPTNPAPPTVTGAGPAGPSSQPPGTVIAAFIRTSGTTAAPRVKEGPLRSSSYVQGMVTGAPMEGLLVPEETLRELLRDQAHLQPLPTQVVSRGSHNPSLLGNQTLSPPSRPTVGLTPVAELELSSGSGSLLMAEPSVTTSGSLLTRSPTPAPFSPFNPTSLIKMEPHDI
# Outline: as §1
# [6] = molecular target: T3, ELK4 (Homo sapiens, UniProt P28324-2 1-405); details: protein: recombinant; tags: N-terminal GST; dsDNA, one strand shown
# T3 sequence: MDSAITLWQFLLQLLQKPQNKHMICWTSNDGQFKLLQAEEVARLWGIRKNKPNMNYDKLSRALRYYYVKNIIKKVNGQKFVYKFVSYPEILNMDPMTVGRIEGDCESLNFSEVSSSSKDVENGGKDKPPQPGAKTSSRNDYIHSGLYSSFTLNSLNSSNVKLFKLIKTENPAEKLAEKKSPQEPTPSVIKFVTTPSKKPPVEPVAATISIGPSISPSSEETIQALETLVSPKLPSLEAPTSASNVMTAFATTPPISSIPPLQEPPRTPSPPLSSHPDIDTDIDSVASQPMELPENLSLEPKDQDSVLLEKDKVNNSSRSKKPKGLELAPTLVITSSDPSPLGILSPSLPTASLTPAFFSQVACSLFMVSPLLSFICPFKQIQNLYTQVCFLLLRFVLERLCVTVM
# Outline: as §1
# [7] = molecular target: T4, ETV2 (Homo sapiens, UniProt O00321 1-342); details: protein: recombinant; tags: N-terminal GST; dsDNA, one strand shown
# T4 sequence: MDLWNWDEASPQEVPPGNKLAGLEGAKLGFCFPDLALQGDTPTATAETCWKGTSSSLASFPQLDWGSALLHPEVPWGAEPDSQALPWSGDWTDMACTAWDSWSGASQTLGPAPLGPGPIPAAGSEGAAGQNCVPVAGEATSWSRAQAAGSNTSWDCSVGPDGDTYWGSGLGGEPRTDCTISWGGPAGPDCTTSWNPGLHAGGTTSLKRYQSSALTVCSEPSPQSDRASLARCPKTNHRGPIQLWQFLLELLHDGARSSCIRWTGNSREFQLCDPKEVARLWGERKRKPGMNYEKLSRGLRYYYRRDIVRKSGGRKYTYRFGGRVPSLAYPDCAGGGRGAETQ
# Outline: as §1
# [8] = molecular target: T5, ELF3 (Homo sapiens, UniProt P78545 1-371); details: protein: recombinant; tags: N-terminal GST; dsDNA, one strand shown
# T5 sequence: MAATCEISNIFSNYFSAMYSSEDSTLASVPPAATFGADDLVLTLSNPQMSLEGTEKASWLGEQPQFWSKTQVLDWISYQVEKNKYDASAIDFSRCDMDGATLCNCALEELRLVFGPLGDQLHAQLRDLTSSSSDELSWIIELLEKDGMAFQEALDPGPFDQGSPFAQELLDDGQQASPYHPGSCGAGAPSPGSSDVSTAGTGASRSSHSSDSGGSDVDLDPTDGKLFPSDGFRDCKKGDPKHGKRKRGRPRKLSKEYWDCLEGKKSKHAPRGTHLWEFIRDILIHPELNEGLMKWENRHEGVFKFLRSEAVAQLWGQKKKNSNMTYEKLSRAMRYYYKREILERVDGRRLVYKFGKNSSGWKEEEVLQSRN
# Outline: as §1
# [9] = molecular target: CRX (Homo sapiens, UniProt O43186 1-299); details: protein: recombinant; tags: N-terminal GST; dsDNA, one strand shown
# Sequence of CRX (O43186 whole entry): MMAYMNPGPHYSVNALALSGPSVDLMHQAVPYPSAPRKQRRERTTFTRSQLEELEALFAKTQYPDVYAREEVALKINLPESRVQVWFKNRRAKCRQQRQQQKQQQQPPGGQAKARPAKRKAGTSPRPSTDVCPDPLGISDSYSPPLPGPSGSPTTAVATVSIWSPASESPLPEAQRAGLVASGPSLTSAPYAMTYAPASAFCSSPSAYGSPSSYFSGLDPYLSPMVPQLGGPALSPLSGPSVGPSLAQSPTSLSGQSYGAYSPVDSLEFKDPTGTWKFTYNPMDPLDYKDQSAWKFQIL
# Outline: as §1
# [10] = molecular target: ETV1 (Homo sapiens, UniProt P50549 1-477); details: protein: recombinant; tags: N-terminal GST; dsDNA, one strand shown
# Sequence of ETV1 (P50549 whole entry): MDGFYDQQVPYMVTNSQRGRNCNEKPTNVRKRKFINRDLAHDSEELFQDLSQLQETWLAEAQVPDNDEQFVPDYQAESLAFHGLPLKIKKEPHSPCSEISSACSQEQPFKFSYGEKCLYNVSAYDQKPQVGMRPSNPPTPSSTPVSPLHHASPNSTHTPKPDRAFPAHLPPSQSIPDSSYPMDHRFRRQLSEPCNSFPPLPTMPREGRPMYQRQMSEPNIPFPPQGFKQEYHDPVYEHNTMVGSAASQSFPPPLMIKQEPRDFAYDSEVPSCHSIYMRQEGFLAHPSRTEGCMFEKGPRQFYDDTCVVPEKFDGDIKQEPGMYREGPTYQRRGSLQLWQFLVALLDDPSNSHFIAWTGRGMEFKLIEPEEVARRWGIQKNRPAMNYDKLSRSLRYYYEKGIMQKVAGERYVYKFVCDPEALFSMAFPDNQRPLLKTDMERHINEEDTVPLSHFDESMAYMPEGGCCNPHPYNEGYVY
# Outline: as §1
# [11] = molecular target: T6, ERF (Homo sapiens, UniProt P50548 1-548); details: protein: recombinant; tags: N-terminal GST; dsDNA, one strand shown
# T6 sequence: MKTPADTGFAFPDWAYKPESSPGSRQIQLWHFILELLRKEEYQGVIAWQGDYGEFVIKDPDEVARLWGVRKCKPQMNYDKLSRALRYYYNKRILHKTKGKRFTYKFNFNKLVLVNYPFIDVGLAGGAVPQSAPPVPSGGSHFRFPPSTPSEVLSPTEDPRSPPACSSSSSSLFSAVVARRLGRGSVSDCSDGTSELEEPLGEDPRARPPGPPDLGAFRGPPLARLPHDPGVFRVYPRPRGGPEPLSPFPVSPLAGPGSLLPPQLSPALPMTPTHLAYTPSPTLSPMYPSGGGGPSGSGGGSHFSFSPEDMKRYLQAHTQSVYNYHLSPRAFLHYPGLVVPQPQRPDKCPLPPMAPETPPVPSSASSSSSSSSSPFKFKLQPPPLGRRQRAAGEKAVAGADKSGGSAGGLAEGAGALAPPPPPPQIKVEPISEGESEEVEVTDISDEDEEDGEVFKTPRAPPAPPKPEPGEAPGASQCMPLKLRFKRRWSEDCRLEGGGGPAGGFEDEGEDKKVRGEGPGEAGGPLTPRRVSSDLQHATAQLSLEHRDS
# Outline: as §1
# [12] = molecular target: T7, ETV3L (Homo sapiens, UniProt Q6ZN32 1-361); details: protein: recombinant; tags: N-terminal GST; dsDNA, one strand shown
# T7 sequence: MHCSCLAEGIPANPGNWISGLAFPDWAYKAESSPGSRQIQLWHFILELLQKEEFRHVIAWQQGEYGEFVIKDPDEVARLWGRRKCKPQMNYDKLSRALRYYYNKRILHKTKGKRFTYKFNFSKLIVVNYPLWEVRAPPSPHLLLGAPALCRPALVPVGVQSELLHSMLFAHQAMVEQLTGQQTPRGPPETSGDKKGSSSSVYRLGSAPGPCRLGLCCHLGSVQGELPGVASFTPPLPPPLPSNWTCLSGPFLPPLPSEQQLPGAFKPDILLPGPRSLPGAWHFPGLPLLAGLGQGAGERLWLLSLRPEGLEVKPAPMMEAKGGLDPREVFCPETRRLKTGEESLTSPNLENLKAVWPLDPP
# Outline: as §1
# [13] = molecular target: T8, ETS2 (Homo sapiens, UniProt P15036 1-469); details: protein: recombinant; tags: N-terminal GST; dsDNA, one strand shown
# T8 sequence: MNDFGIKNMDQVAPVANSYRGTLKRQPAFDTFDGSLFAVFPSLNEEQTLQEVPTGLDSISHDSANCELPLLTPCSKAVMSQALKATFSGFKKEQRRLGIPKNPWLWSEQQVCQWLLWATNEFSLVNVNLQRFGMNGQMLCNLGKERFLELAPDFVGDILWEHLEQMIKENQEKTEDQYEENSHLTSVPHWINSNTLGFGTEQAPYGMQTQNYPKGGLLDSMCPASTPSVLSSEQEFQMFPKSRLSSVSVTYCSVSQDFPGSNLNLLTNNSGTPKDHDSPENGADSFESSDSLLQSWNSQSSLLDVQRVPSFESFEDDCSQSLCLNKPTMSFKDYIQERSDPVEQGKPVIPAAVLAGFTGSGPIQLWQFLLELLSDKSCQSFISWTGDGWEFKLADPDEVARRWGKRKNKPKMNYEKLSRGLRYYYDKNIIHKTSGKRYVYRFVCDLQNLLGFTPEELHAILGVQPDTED
# Outline: as §1
# [14] = molecular target: T9, SPDEF (Homo sapiens, UniProt O95238 1-335); details: protein: recombinant; tags: N-terminal GST; dsDNA, one strand shown
# T9 sequence: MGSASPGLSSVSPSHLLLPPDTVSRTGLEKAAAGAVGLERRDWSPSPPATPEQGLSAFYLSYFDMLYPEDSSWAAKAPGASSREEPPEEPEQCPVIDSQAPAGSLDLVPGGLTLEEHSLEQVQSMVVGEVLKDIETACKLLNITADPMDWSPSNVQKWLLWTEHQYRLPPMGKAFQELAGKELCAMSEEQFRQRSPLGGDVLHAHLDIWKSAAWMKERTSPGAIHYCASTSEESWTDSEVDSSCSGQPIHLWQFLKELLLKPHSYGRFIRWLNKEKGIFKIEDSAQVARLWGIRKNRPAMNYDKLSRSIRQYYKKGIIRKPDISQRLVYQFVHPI
# Outline: as §1
# [15] = molecular target: T10, ETV7 (Homo sapiens, UniProt Q9Y603 1-341); details: protein: recombinant; tags: N-terminal GST; dsDNA, one strand shown
# T10 sequence: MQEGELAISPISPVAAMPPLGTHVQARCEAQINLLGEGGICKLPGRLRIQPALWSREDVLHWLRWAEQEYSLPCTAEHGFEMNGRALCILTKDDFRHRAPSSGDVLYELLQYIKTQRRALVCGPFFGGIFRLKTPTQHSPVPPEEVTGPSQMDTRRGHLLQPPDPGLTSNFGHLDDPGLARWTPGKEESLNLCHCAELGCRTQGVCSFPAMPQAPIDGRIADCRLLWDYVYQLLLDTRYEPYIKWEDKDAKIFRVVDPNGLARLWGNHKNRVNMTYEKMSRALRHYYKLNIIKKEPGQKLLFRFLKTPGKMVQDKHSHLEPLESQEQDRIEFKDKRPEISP
# Outline: as §1
# [16] = molecular target: T11, ELF5 (Homo sapiens, UniProt Q9UKW6-2 1-255); details: protein: recombinant; tags: N-terminal GST; dsDNA, one strand shown
# T11 sequence: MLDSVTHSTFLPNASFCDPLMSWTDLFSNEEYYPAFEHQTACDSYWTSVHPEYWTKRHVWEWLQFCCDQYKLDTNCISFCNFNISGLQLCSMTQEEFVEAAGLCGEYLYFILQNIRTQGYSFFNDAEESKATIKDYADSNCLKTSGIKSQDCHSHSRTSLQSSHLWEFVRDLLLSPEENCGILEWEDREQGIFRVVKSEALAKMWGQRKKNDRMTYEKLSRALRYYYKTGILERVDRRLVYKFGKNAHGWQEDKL
# Outline: as §1
# [17] = molecular target: T12, ETV3 (Homo sapiens, UniProt P41162-2 1-143); details: protein: recombinant; tags: N-terminal GST; dsDNA, one strand shown
# T12 sequence: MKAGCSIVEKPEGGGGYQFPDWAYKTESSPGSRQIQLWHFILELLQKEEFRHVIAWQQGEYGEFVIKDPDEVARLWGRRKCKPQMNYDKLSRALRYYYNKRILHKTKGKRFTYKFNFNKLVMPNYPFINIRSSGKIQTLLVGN
# Outline: as §1
# [18] = molecular target: ETV6 (Homo sapiens, UniProt P41212 1-452); details: protein: recombinant; tags: N-terminal GST; dsDNA, one strand shown
# Sequence of ETV6 (P41212 whole entry): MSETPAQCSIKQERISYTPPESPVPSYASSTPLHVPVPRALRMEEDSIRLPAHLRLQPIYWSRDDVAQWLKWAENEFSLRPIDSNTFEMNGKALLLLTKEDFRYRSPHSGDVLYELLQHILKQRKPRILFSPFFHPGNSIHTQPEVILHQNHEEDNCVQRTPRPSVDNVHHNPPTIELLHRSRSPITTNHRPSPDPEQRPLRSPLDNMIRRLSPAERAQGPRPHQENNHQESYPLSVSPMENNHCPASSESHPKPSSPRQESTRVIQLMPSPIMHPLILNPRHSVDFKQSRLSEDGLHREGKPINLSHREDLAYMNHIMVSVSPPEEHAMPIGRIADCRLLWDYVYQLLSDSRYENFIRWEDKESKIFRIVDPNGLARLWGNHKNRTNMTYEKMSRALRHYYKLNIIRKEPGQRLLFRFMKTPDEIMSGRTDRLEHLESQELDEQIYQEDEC
# Outline: as §1
sequence,measurement,setting,value
ACCATA,binding signal,[1],"1.17 fold enrichment (6-mer frequency, TF over GST control)"
same,binding signal,[2],"1.21 fold enrichment (6-mer frequency, TF over GST control)"
same,binding signal,[3],"1.08 fold enrichment (6-mer frequency, TF over GST control)"
same,binding signal,[4],"1.22 fold enrichment (6-mer frequency, TF over GST control)"
same,binding signal,[5],"1.21 fold enrichment (6-mer frequency, TF over GST control)"
same,binding signal,[6],"1.31 fold enrichment (6-mer frequency, TF over GST control)"
same,binding signal,[7],"1.17 fold enrichment (6-mer frequency, TF over GST control)"
same,binding signal,[8],"1.14 fold enrichment (6-mer frequency, TF over GST control)"
same,binding signal,[9],"1.14 fold enrichment (6-mer frequency, TF over GST control)"
same,binding signal,[10],"1.09 fold enrichment (6-mer frequency, TF over GST control)"
same,binding signal,[11],"1.15 fold enrichment (6-mer frequency, TF over GST control)"
same,binding signal,[12],"1.25 fold enrichment (6-mer frequency, TF over GST control)"
same,binding signal,[13],"1.17 fold enrichment (6-mer frequency, TF over GST control)"
same,binding signal,[14],"1.17 fold enrichment (6-mer frequency, TF over GST control)"
same,binding signal,[15],"1.11 fold enrichment (6-mer frequency, TF over GST control)"
same,binding signal,[16],"1.15 fold enrichment (6-mer frequency, TF over GST control)"
same,binding signal,[17],"1.19 fold enrichment (6-mer frequency, TF over GST control)"
same,binding signal,[18],"1.16 fold enrichment (6-mer frequency, TF over GST control)"
